The values that follow come from PubChem BioAssay (NCATS).

Results filed as inconclusive are left out. A number with no mark means an inactive call. Calls come from the whole dose curve; as a rule, active = well fitted cell-killing curve with a large enough effect; inconclusive = small, poorly fitted or top-dose-only effect, or effect the other way; inactive = flat fitted curve, though single readings scatter.
% is set by controls: 0 for no effect and ±100 for the full control effect.

This assay is described as follows: MultiTox-Fluor Cytotoxicity Assay - LYMP1-002 - Live Cells (AID 955). The conditions noted are these: LYMP1-002 lymphoblastoid live-cell protease fluorescence viability; series mostly up to 46.1 µM; viability change, negative = cytotoxic: at the top concentration. The text has this: NIH Chemical Genomics Center [NCGC]
NIH Molecular Libraries Screening Centers Network [MLSCN]
National Institutes of Environmental Health Sciences [NIEHS]
National Toxicology Program [NTP]
We have developed a 1536-well cell-based assay for quantitative high throughput screening (qHTS) against a number of cell lines to determine in vitro cytotoxicity of small molecules. This particular assay uses a human lymphoblastoid cell line (LYMP1-002) purchased from Coriell Institute.
NCGC Assay Protocol Summary:
The MultiTox-Fluor Cytotoxicity Assay (Promega) is a homogeneous method to simultaneously measure the relative number of live and dead cells in culture by detecting changes in cell membrane integrity. There are two fluorogenic peptide substrates in the assay reagent. Viable cells are determined when the cell-permeant substrate (GF-AFC) enters the cell and is cleaved by protease from live cells resulting in liberated fluorophore. This live-cell protease activity restricted to viable cells is proportional to cell number. The dead cells are determined by using fluorogenic cell-impermeant peptide substrate (bis-AAF-R110) which cleaved by dead cell proteases leaking from damaged cell membrane.
Using the MultiTox-Fluor Cytotoxicity Assay, the relative number of live cells was measured in the lymphoblastoid cell line with complete culture medium following compound treatment for 16 hours. The assay was performed in opaque black Kalypsys 1536-well plates. In the screen, tetraoctylammonium bromide was used as positive control. Library compounds were measured for their ability to cause acute toxicity in the cell line, as reflected by a decrease in live cell protease activity, in a concentration-dependent manner. […] AC50 values were determined from concentration-response data modeled with the standard Hill equation.
qHTS protocol for MultiTox-Fluor Cytotoxicity assay
[Step] [Parameter] [Value] [Description]
1. Reagent; 5 uL; 2500 lymphoblastoid cells/well
2. Time; 5 hr; 37 C incubation
4. Controls; 23 nL; Tetraoctylammonium bromide 6.4pM to 92 uM
5. Time; 16 hr; 37 C incubation
6. Reagent; 5 uL; MuliTox-Fluor Assay reagent
7. Time; 60 min; Room Temperature
8. Detection; live-cell fluorescence (Ex/Em=405/510); EnVision plate reader
Keywords: cell viability, cytotoxicity, lymphoblastoid cell line, fluorescence, NTPHTS, NTPHTS_NCGC, NIEHS, EPA, DSSTox, MLSMR, MLSCN, NIH Roadmap, qHTS, NCGC
Take `OCC(CBr)(CBr)CBr`: the “viability change, negative = cytotoxic” value is 10.7%. In the case of `Cc1cccnc1`, the “viability change, negative = cytotoxic” value was -12.8%. For `Cc1ccc2ccc3cccc4ccc1c2c34`, the “viability change, negative = cytotoxic” value was 23.7%.

In the case of `O=[N+]([O-])c1cccc(I)c1`, the “viability change, negative = cytotoxic” value was -1.48%.

In the case of `Cc1c(C(=O)O)c(O)cc2c1C(=O)c1c(O)c([C@H]3O[C@H](CO)[C@@H](O)[C@H](O)[C@H]3O)c(O)c(O)c1C2=O`, the “viability change, negative = cytotoxic” value is -8.41%. Regarding `CC(=O)OC(C(=O)c1ccccc1)c1ccccc1` (stereo not given), the “viability change, negative = cytotoxic” value was 4.33%. Turning to `S=C(NC1CCCCC1)NC1CCCCC1`, the “viability change, negative = cytotoxic” value was 1.69%.

On to `c1ccc(CSCc2ccccc2)cc1`, for which the “viability change, negative = cytotoxic” value is -1.71%. Then `O=C(O)/C=C/c1ccc(/C=C/C(=O)O)cc1`, with -6.35%; and `CC(/C=C/C=C(C)/C=C/C(=O)O)=C\C=C\C=C(C)\C=C\C=C(C)\C=C\C(=O)O`, with 2.42%; and `CCNC(=S)NCC`, with -12.3%. `CCOc1ccc2nc(N)sc2c1`: the “viability change, negative = cytotoxic” value is 0.988%. `c1c[nH]cn1`: the “viability change, negative = cytotoxic” value is 0.82%. For `c1ccc2ncccc2c1`, the “viability change, negative = cytotoxic” value is -9.55%. The figure for `c1ccncc1` is 0.258%. Regarding `CN(C)c1ccc(Cc2ccc(N(C)C)cc2)cc1`, the “viability change, negative = cytotoxic” value is 10.8%. As for `C1CCCNCC1`, the “viability change, negative = cytotoxic” value was 2.72%.

In the case of `O=C1c2ccccc2C(=O)C1(O)O`, the “viability change, negative = cytotoxic” value was -22.8%.

`Oc1cc(Cl)cc(Cl)c1Cl`: the “viability change, negative = cytotoxic” value was 1.84%. Consider `O=CC(=O)c1ccccc1`, for which the “viability change, negative = cytotoxic” value was -4.25%.

`Cc1ccccc1OCC1CO1` (stereo not given): the “viability change, negative = cytotoxic” value is -6.19%.

`CCCC(=O)OC(=O)CCC`: the “viability change, negative = cytotoxic” value is 7.84%. Turning to `CCCCCCN`, the “viability change, negative = cytotoxic” value is 8.81%. For `CCOC(=O)C1OC1c1ccccc1` (stereo not given), the “viability change, negative = cytotoxic” value is 8.93%. Regarding `O=C(Cl)c1ccc([N+](=O)[O-])cc1`, the “viability change, negative = cytotoxic” value was 10.2%.

Consider `CC(=O)OCc1ccc2c(c1)OCO2`, for which the “viability change, negative = cytotoxic” value is -6.71%. Then `Brc1ccc(-c2ccccc2)cc1`, with -12.2%; and `CC(C)OCC1CO1` (stereo not given), with 8%; and `O=C1OC(=O)c2ccccc21`, with -8.56%. Take `Cc1c(N)cccc1Cl`: the “viability change, negative = cytotoxic” value was -5.72%. On to `OCC(CO)(CBr)CBr`, for which the “viability change, negative = cytotoxic” value is -5.73%. Then `C=CC(C)(O)CCCC(C)CCCC(C)CCCC(C)C` (stereo not given), with 7.33%; and `O=[N+]([O-])c1ccc(F)cc1F`, with 4.81%. Then `CCCCC(CC)COC(=O)COc1ccc(Cl)cc1Cl` (stereo not given), with 6.78%; and `C=C(C#N)C(=O)OCC`, with -8.19%. As for `CCCCC(CC)COCCCN` (stereo not given), the “viability change, negative = cytotoxic” value was 8.57%. Turning to `c1ccc(SCCSc2ccccc2)cc1`, the “viability change, negative = cytotoxic” value was 5.91%.

Consider `CC(C)S`, for which the “viability change, negative = cytotoxic” value is 4.52%. Turning to `Nc1ccc(N)c(Cl)c1`, the “viability change, negative = cytotoxic” value is -14.7%.

As to `OC1CCCCC1`, the “viability change, negative = cytotoxic” value is 6.72%.
